Compound activity as filed in PubChem BioAssay.
The list is not random: actives were taken first. Their share in the collection is about 21%.
DT40 TDP1 no CPT = qHTS for Inhibitors of human tyrosyl-DNA phosphodiesterase 1 (TDP1): qHTS in cells in absence of CPT | hit rate 15% among 420,000 | DT40 Tdp1-/- hTDP1 cells, no CPT, ATP luminescence, 48 h | Potency, µM (top dose mostly 46.2 µM), without a hit: top-dose activity change, negative = growth inhibition, hits mostly inhibitors; note: potency is the fitted concentration of half-maximal effect; nearly all actives have a fitted effect of over 55% in size
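DT40 Tdp1-/-;hTDP1 cells, no CPT (DMSO vehicle only), 400 cells/well; compounds pin-transferred; ≥48 hr, 37 °C; CellTiter-Glo 30 min RT dark, luminescence read.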
Gal4-VP16 FLuc = inhibits Gal4-VP16 luciferase reporter, ROR gamma counter-screen; Drosophila S2 Gal4-VP16 UAS-luciferase, luminescence, 20 h; Potency, µM (titrated, usually from 53.6 µM), for the others: top-dose activity, negative = inhibition, hits mostly inhibitors; hit rate 3.5% among 310,000;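 note: Gal4-VP16 expression switched on by copper sulfate through the metallothionein promoter; potency is the fitted concentration of half-maximal effect; nearly all actives have a fitted effect of over 50% in size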
RORg inh = ROR gamma (mouse) transcription inhibition. P51450. Drosophila S2 Gal4-RORgamma UAS-luciferase reporter, 20 h. Potency, µM (top dose mostly 53.6 µM), for inactives: at the top dose activity change, negative = inhibition, most hits filed as inhibitors. hit rate 5.4% among 310,000. AID 2551; note: potency is the fitted concentration of half-maximal effect; nearly all actives have a fitted effect of over 60% in size
Target sequence (P51450 whole entry, looked up, the tested form may be a part): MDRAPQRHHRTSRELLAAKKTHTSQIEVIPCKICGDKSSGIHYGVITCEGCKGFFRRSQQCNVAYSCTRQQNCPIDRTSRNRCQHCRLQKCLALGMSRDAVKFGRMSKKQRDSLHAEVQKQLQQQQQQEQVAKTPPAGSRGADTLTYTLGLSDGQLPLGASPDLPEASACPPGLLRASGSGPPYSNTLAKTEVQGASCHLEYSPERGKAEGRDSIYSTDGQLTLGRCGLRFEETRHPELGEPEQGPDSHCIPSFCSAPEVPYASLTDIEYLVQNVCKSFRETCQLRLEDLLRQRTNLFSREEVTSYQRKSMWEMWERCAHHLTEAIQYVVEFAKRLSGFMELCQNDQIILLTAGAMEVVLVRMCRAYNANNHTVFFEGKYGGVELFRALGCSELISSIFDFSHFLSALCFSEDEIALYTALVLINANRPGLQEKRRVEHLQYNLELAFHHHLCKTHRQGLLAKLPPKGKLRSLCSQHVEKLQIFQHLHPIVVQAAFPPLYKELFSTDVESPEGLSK
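In this cell-based reporter format, copper sulfate (700 uM final) drives Gal4–ROR gamma fusion expression from a metallothionein promoter in Drosophila Schneider cells; compounds preincubated 1 hr, reporter read after 20 hr at ambient temperature.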
TDP1 cell CPT = DT40-hTDP1 cell growth loss with CPT. hit rate 12% among 420,000. Potency, µM (highest dose often 46.2 µM), inactives show at the top dose activity change, negative = growth inhibition, actives largely listed as inhibitors. chicken DT40 Tdp1-/-;hTDP1 cells + 20 nM CPT, ATP luminescence, 48 h; note: potency is the fitted concentration of half-maximal effect; nearly all actives have a fitted effect of over 55% in size
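Chicken DT40 Tdp1-/- cells stably complemented with human TDP1 were seeded at 400 cells/well in medium containing 20 nM camptothecin, exposed to pin-transferred compounds, and grown at 37 °C for at least 48 hr. Viability was read as ATP luminescence.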
IL1B secr inh = inhibitors of inflammasome signaling (IL-1 beta secretion); THP-1 LPS/ATP IL-1B secretion, AlphaLISA, 16 h; hits give low values; activity change, % at 57.5 µM; AID 743279; hit rate 4.7% among 360,000; in the data active = activity change below about -50%; inconclusive = mostly about -30% to -49%
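Secreted IL-1B measured by AlphaLISA bead assay after 16 h compound exposure of THP-1 cells; compounds (final up to 57.5 uM) added 1 h before LPS (250 ng/mL) and ATP (1.25 mM) stimulation; lower signal means less secretion.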
ELG1 DNA repair = inhibitors of ELG1-dependent DNA repair in HEK293T cells; HEK293T ELG1-luciferase reporter, luminescence, 16 h; DNA damage induced by 5-fluorouridine; Potency, µM (series often up to 46.1 µM), without a hit: at the highest dose activity change, negative = inhibition, actives largely listed as inhibitors; hit rate 2.3% among 330,000; note: potency is the fitted concentration of half-maximal effect; nearly all actives have a fitted effect of over 55% in size
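Luminescence from the luciferase reporter, measured 30 min after ONE-Glo reagent at room temperature, was the read-out. Beforehand, 2,000 cells per well were exposed for 16 hr at 37 °C to 5-fluorouridine together with compound or vehicle.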
An asterisk follows results filed as active; ? = inconclusive; nt = no result given; [ ] = dose if it differs, or a comment. Unless noted, calls come from the whole dose curve; as a rule, active = well fitted curve in the direction sought with a large enough effect; inconclusive = small, poorly fitted or top-dose-only effect, or another doubt; inactive = no such curve, though single readings can be large; an effect the other way counts as inactive or inconclusive. % is set by controls: 0 for no effect and ±100 for the full control effect.

SMILES	DT40 TDP1 no CPT	Gal4-VP16 FLuc	RORg inh	TDP1 cell CPT	IL1B secr inh	ELG1 DNA repair
O=C(Nc1nnc(COc2ccc(Cl)cc2)s1)c1ccco1	?	-4%	-12%	29µM*	?	7%
COc1ccccc1C1c2[nH]c3ccccc3c2CCN1Cc1ccc(NC(C)=O)s1 (stereo unspecified)	?	2%	23%	?	-21	0%
CCN(CC)c1ccc(NC(=O)CN(C)Cc2cccs2)cc1	16µM*	-12%	0%	?	-13	-17%
Cc1noc(N)c1C1(O)C(=O)N(C(C)C)c2ccccc21 (stereo unspecified)	-3%	6%	7%	7%	-1	-16%
Cc1ccccc1[C@@H](NC(=O)OC(C)(C)C)C(=O)OC(C)(C)C	-23%	nt	nt	-5%	42	14%
COc1ccc(CNC(=O)C2CCCN(S(=O)(=O)c3ccc4c(c3)CCCN4C(C)=O)C2)cc1 (stereo unspecified)	10µM*	-8%	3%	15µM*	4	-14%
O=C(C(O)c1ccccc1)N1CCN(S(=O)(=O)c2ccc(C(F)(F)F)cc2)CC1 (stereo unspecified)	-2%	nt	nt	1%	-8	nt
COCCNC(=O)C1(C)CCN(C(=O)c2sc(-c3ccccc3)nc2C)C1 (stereo unspecified)	-7%	nt	nt	-6%	0	nt
CN(C)C1=NC[C@H](Cc2ccccc2)N1CCCCc1ccccc1	21µM*	nt	nt	?	?	-16%
COc1ccc(CNC(=O)CSc2nnnn2-c2ccccc2)cc1	-9%	4%	20%	-2%	2	17%
Oc1cccc(/C=C/c2ccc3cccc(O)c3n2)c1	16µM*	5µM*	-108%	18µM*	4	?
COc1ccc(S(=O)(=O)N2CCCC2CNC(=O)C(=O)Nc2cccc(F)c2)cc1 (stereo unspecified)	?	nt	nt	-13%	0	?
O=C(OCc1cn([C@H]2CN(C(=O)C3CCCCC3)[C@@H](c3ccccc3)C[C@@H]2O)nn1)c1ccccc1	21µM*	nt	nt	?	33	nt
COc1ccc(CNCC(O)(c2ccc(F)cc2)c2ccc(F)cc2)cc1OC	16µM*	?	-8%	?	?	?
Cc1ncoc1C(=O)N1CCOc2ccc(CN3CCC(Oc4cccnc4)CC3)cc2C1	-24%	nt	nt	7%	nt	nt
O=C1c2oc3ccccc3c(=O)c2C(c2cccs2)N1CCCN1CCOCC1 (stereo unspecified)	-27%	4%	12%	18µM*	6	21%
COc1ccc(C(=O)Nc2ncccc2C)cc1S(=O)(=O)N1CCOCC1	-2%	nt	nt	1%	18	29%
CC(C)(C)c1cc(NC(=O)C2(C)CCN2C(=O)c2ccccc2CCc2ccccc2)no1 (stereo unspecified)	21µM*	nt	nt	?	6	nt
CCOC(=O)c1cnc2c(ccc3ccccc32)c1Nc1ccccc1O	?	nt	nt	21µM*	nt	nt
C=C1CCC(O)C2(C)CCC3C(C)C(=O)OC3C12O (stereo unspecified)	21%	-6%	-2%	31%	19	-1%
CC(=O)Nc1ccc(C(=O)N2CCCCC2c2cc(C(=O)NCc3cccnc3)no2)cc1 (stereo unspecified)	-2%	nt	nt	-2%	-4	nt
O=C(COC(=O)c1cc([N+](=O)[O-])ccc1N1CCOCC1)c1ccc(OC(F)F)cc1OC(F)F	?	nt	nt	?	?	21µM*
CC(=NNc1nc2ccccc2o1)c1ncccn1	13µM*	nt	nt	-115%	-7	nt
O=C(COC(=O)c1cccc(C(F)(F)F)c1)NC(=O)NC1CCCC1	?	nt	nt	?	-8	?
Cc1cc(/C=C(\C#N)C(=O)Nc2ccccc2F)c(C)[nH]1	6%	0%	-7%	5%	-4	?
SMILES	DT40 TDP1 no CPT	Gal4-VP16 FLuc	RORg inh	TDP1 cell CPT	IL1B secr inh	ELG1 DNA repair
CCOc1ccc(-c2nonc2NC(=O)c2oc3ccc(F)cc3c2C)cc1	0.82µM*	nt	nt	0.92µM*	nt	nt
O=C(O)C1=CC[C@@H](c2ccc(Cl)cc2)N(S(=O)(=O)c2ccc(Cl)cc2)C1	-18%	nt	nt	-9%	15	5%
Cc1cccc(N2C(=O)c3cccc4c(N5CCCCC5)c([N+](=O)[O-])cc(c34)C2=O)c1C	?	-11%	-13%	?	0	2%
COc1cc(O)c(C(CCN2CCCC2)c2cc(OC)c(OC)c(OC)c2)c(OC)c1 (stereo unspecified)	?	1%	-2%	-14%	32	?
C/C(=N\NC(=S)NCc1ccccc1)c1ccc2ccccc2c1	7.3µM*	4.5µM*	2.5µM*	6.5µM*	16	3%
Cc1c(/C=C/C(=O)c2ccc(C(C)C)cc2)cnn1C	?	?	28%	?	-73*	?
CN(N)c1nc(-c2ccccc2)nnc1C(F)(F)F	-17%	-1%	8%	-6%	-13	5%
COc1ccccc1/C=C/C(=O)Nc1cccc(S(=O)(=O)NC2=NCCCCC2)c1	?	-11%	?	?	-57*	-11%
CCOC(=O)c1ccccc1NC(=O)CSc1ccc(-c2sc(-c3ccccc3)nc2C)nn1	18µM*	nt	nt	?	nt	nt
CN(C)S(=O)(=O)c1cccc(-c2nn(-c3ccccc3)cc2/C=C(/C#N)C(=O)NCc2ccco2)c1	?	-1%	12%	18µM*	-25	?
O=C(NCCC1=CCCCC1)c1ccc2c(c1)ncn2-c1ccc(F)c(F)c1	-29%	nt	nt	?	nt	nt
O=C(O)CNC(=O)c1ccc(Oc2c(F)c(F)c(Oc3ccc(C(=O)NCC(=O)O)cc3)c(F)c2F)cc1	-8%	0%	-27%	-9%	-12	12%
Cc1cc(C)c(OCC(=O)N/N=C/c2ccc3c(c2)OCO3)c(C)c1	5.8µM*	?	-36%	2.9µM*	7	-2%
Cc1nc2ccccc2n(CC(=O)Nc2cc(Cl)cc(Cl)c2)c1=O	15µM*	2%	13%	9.2µM*	13	-15%
CN(C)N=Nc1nc2c([nH]1)c(=O)n(C)c(=O)n2C	-25%	-19%	-17%	-4%	-5	13%
NC(N)=N/N=C/c1ccc(Br)cc1	4.1µM*	5%	-7%	2.6µM*	?	-17%
Cc1cc(C(=O)CSc2nc(N)cc(N)n2)c(C)n1CC1CCCO1 (stereo unspecified)	?	nt	nt	?	29	0%
COc1ccc(Cc2nc3ccc(C(=O)NCCc4ncccc4C)cc3o2)cc1OC	23µM*	nt	nt	21µM*	-5	nt
Cc1ccc(N(CC(=O)NCCc2ccccc2C)S(=O)(=O)N(C)C)cc1	?	nt	nt	-20%	nt	nt
